Data reported in PubChem BioAssay AID2284187 (EPA ToxCast).
Inconclusive results are not listed. Active and inactive are the calls of the source. Rule for the calls: active = hit-call score of the fitted dose curve at least 0.9, where 1 is the maximum; inconclusive = response in the unintended direction; inactive = score below 0.9.

molecular target: rat GHB Receptor Antagonism, Tspan17 (gene 306771) (UniProt Q4V8E0); assay: ERF_FR_GPCR_rGHB: Eurofins (ERF) G Protein-Coupled Receptor (GPCR) Radioligand Binding LeadHunter Assay for rat GHB Receptor Antagonism
Sequence (Q4V8E0 whole entry, looked up): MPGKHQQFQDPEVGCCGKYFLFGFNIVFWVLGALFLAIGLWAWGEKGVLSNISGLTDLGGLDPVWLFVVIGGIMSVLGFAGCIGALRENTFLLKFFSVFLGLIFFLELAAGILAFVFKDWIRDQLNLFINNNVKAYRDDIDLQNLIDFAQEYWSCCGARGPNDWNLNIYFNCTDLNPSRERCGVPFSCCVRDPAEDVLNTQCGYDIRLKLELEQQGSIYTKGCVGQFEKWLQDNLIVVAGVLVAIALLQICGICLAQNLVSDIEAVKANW
Experimental: ERF_FR_GPCR_rGHB is a biochemical, single-readout assay that uses extracted gene-proteins in a cell-free assay. Measurements were taken 2 hour after chemical dosing in a 96-well plate. See GHB Rat Binding (Antagonist Radioligand) Assay, Cerep.ERF_FR_GPCR_rGHB is an assay component calculated from the ERF_FR_GPCR_rGHB assay. It is designed to measure radioligand binding using a type of binding reporter as detected by scintillation counting with radiometry technology.Data from the assay component ERF_FR_GPCR_rGHB was analyzed at the assay endpoint, ERF_FR_GPCR_rGHB, in the positive analysis fitting direction relative to DMSO as the negative control and baseline of activity. Using a type of binding reporter, loss-of-signal activity can be used to understand changes in binding as they relate to gene TSPAN17. To generalize the intended target to other relatable targets, this assay endpoint is annotated to the gpcr intended target family, where the subfamily is ghb .
Brain cortex of Wistar derived rats weighing 175 +/- 25 g are used to prepare GHB receptors in potassium buffer pH 6.0. A 1 mg aliquot is incubated with 20 nM [3H] NCS382 for 120 minutes at 4 C. Non-specific binding is estimated in the presence of 1 mM NCS382. Membranes are filtered and washed, the filters are then counted to determine [3H] NCS382 specifically bound. […]

| Compound | AC50 |
| --- | --- |
| O=C(/C=C/c1ccc(O)cc1)CC(=O)/C=C/c1ccc(O)cc1 | 1670 nM (active) |
| COc1cc(/C=C/C(=O)CC(=O)/C=C/c2ccc(O)c(OC)c2)ccc1O | 1590 nM (active) |
